From PubChem BioAssay (Tox21)
Inconclusive results are not listed. Calls of active or inactive are those of the source. The call rests on the fitted dose curve.

test: p53 small molecule agonists, cell-based qHTS assay: qHTS cell viability counter screen (AID 1963581); details: p53RE-bla HCT-116 viability, ATP luminescence, 16 h; series mostly up to 66 µM; activity change, negative = cytotoxicity: at the top concentration; further: nearly all actives have a fitted effect of over 45% in size
Description: National Center for Advancing Translational Sciences [NCATS]
Division of Preclinical Innovation [DPI]
U.S. Environmental Protection Agency [EPA]
National Institutes of Environmental Health Sciences [NIEHS]
National Toxicology Program [NTP]
U.S. Food and Drug Administration [FDA]
p53, a tumor suppressor protein, is activated following cellular insult, including DNA damage and other cellular stresses. The activation of p53 regulates cell fate by inducing DNA repair, cell cycle arrest, apoptosis, or cellular senescence. The activation of p53, therefore, is a good indicator of DNA damage and other cellular stresses. The CellSensor p53RE-bla HCT-116 cell line (Invitrogen) contains a stably integrated beta-lactamase reporter gene under control of the p53 response elements. The activation of the reporter gene under culture conditions can be detected by fluorescence intensity. This cell line was used to screen the Tox21 compound library in a 1536-well plate format and to identify agonists that activate the p53 signaling pathway. The cytotoxicity of the Tox21 compound library against the p53 RE-bla HCT-116 cell line was tested in parallel by measuring the intra cellular ATP content in the same wells.
Tox21 Assay Protocol Summary:
The p53RE-bla cells were dispensed at 4,000 cells/5 ul/well in 1536-well black wall/clear bottom plates using a Multidrop dispenser. After the assay plates were incubated at a 37 C/5% CO2 incubator for 5 hours, 23 nL of compounds dissolved in DMSO, positive controls or DMSO only was transferred to the assay plate by a pin tool. The plates were incubated at 37 C for 16 hours. After 1 uL of LiveBLAzerTM B/G FRET substrate was added using a Flying Reagent Dispenser, the plates were incubated at room temperature for 2 hours, and fluorescence intensity was measured by an Envision plate reader. For cell viability readout that measures cytotoxicity, 4 ul/well of CellTiter-Glo reagent was added into the assay plates using a Flying Reagent Dispenser. After 30 min incubation at room temperature, the luminescence intensity in the plates was measured using a ViewLux plate reader.
On the % scale 0 is the no-effect control and ±100 the full control effect.

Row | SMILES | activity change, negative = cytotoxicity
1 | Cc1ccc(Cl)cc1Cl | -3.59% (inactive)
2 | COc1cccc(O)c1O | 2.04% (inactive)
3 | Cc1[nH]cnc1CN1CCc2c(c3ccccc3n2C)C1=O | -17.7% [at 30.3 µM] (inactive)
4 | O=CN1CCCCC1 | 2.32% (inactive)
5 | COc1cc(S(=O)(=O)O)c(C)cc1N=Nc1c(O)ccc2cc(S(=O)(=O)O)ccc12 | 16.6% (inactive)
6 | CCc1ccc(CC)cc1 | 9.7% (inactive)
7 | CN(C)CCN(C)CCN(C)C | 0.476% (inactive)
8 | CN1C(C)(C)CCCC1(C)C | -21.9% [at 30.3 µM] (inactive)
9 | O=CC(=O)c1ccccc1 | 3.02% (inactive)
10 | CC[C@@]1(O)C(=O)OCc2c1cc1n(c2=O)Cc2c-1nc1ccccc1c2/C=N/OC(C)(C)C | 10.5% [at 30.3 µM] (inactive)
11 | CC(C)(O)c1ccc(CNC(=O)c2cccnc2Oc2ccc(F)cc2)cc1 | 14.5% (inactive)
12 | CCCCCc1ccco1 | 0.671% [at 30.3 µM] (inactive)
13 | O=C(Nc1ccc(Cl)c(Cl)c1)C1CC1 | 9.23% [at 30.3 µM] (inactive)
14 | C/C=C(/C(=C/C)c1ccc(OC(C)=O)cc1)c1ccc(OC(C)=O)cc1 | 0.462% [at 30.3 µM] (inactive)
15 | CCC(=O)Nc1ccc(O)cc1 | -1.28% [at 30.3 µM] (inactive)
16 | Cc1ccc2c(Cl)cc(Cl)c(O)c2n1 | 6.76% [at 30.3 µM] (inactive)
17 | O=C(O)c1cccc(Cl)n1 | 8.72% (inactive)
18 | CNC(=O)CN(CCN(CCN(CC(=O)[O-])CC(=O)NC)CC(=O)[O-])CC(=O)[O-].O.[Gd+3] | -10.1% [at 30.3 µM] (inactive)
19 | Cc1c(C)c2c(c(C)c1OC(=O)CCC(=O)OCCO)CC[C@@](C)(CCC[C@H](C)CCC[C@H](C)CCCC(C)C)O2 | -0.281% [at 30.3 µM] (inactive)
20 | OCC(O)c1ccccc1 (stereo not given) | -14.9% (inactive)

Row | SMILES | activity change, negative = cytotoxicity
21 | O=C1N(c2ccccc2)c2ccccc2C1(Cc1ccncc1)Cc1ccncc1 | -12.2% [at 30.3 µM] (inactive)
22 | CCCCCCCCCCCCCCCC[N+](C)(C)CCN(Cc1ccc(OC)cc1)c1ncccn1 | -24.2% [at 30.3 µM] (inactive)
23 | O=C(OOC(=O)c1ccccc1)c1ccccc1 | -0.0801% [at 30.3 µM] (inactive)
24 | O=C(Oc1ccccc1)c1ccccc1C(=O)Oc1ccccc1 | -3.53% (inactive)
25 | O=C1c2ccccc2C(=O)C1c1ccccc1 | -1.23% [at 30.3 µM] (inactive)
26 | CC(=O)OCC(=O)[C@@]1(OC(C)=O)[C@@H](C)C[C@H]2[C@@H]3C[C@H](F)C4=CC(=O)C=C[C@]4(C)[C@@]3(F)[C@@H](O)C[C@@]21C | -11.1% [at 30.3 µM] (inactive)
27 | N[C@H]1C(O)O[C@H](CO)[C@H](O)[C@@H]1O (stereo not given in full) | -0.542% (inactive)
28 | CCOC(=O)CCCCCCCCC(=O)OCC | -0.418% (inactive)
29 | COc1cc2nc(N3CCN(C(=O)C4CCCO4)CC3)nc(N)c2cc1OC (stereo not given) | -6.88% [at 30.3 µM] (inactive)
30 | CCN(CCCCOC(=O)c1ccc(OC)c(OC)c1)C(C)Cc1ccc(OC)cc1 (stereo not given) | -15.5% [at 30.3 µM] (inactive)
31 | Cc1ccc(OC(=O)c2ccccc2O)cc1 | 3.94% (inactive)
32 | COCCOCC(OC)OC | 11.5% [at 30.3 µM] (inactive)
33 | Nc1ncnc2c1ncn2[C@H]1CC[C@@H](CO)O1 | 6.54% (inactive)
34 | BrC/C=C/CBr | -2.07% [at 13.5 µM] (inactive)
35 | COc1cc(C(C)C)ccc1C | -2.99% [at 13.5 µM] (inactive)
36 | CC(C)OC(=O)c1cc2c(OCC(O)CNC(C)(C)C)cccc2[nH]1 (stereo not given) | -14.9% [at 30.3 µM] (inactive)
37 | CCCCNc1c(C(=O)OCC)c(C)nc2c1cnn2CC | -12.6% [at 30.3 µM] (inactive)
38 | OC[C@H]1O[C@@H](O[C@@H]2[C@@H](CO)O[C@](O)(CO)[C@H]2O)[C@H](O)[C@@H](O)[C@H]1O | -10.6% [at 30.3 µM] (inactive)
39 | CCCCCCCCCCCCCCCC(=O)OC[C@H](O)[C@H]1OC(=O)C(O)=C1O | -1.22% (inactive)
40 | NCCCNCCSP(=O)(O)O | 5.99% [at 5.99 µM] (inactive)
